Records with an inconclusive call do not appear. Active and inactive are the calls of the source. Calls follow the shape of the dose curve; as a rule, active = well fitted curve in the direction sought with a large enough effect; inconclusive = small, poorly fitted or top-dose-only effect, or another doubt; inactive = no such curve, though single readings can be large; an effect the other way counts as inactive or inconclusive.
Assays:
HACAT = assay: qHTS assay to identify novel small-molecules to repurpose for Merkel cell carcinoma treatment (AID 1296009); details: MCC and control cell lines, CellTiter-Glo viability, 72 h; at 44.8 µM (top of the series) unless noted; also: nearly all actives have a fitted effect of over 60% in size
In short: (§1)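 Luminescence from CellTiter-Glo, read 10 min after addition at room temperature, reported viability following a 72 hr, 37 degree celsius treatment with NPC or MIPE compounds in titration; values normalized to plate controls.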

NIH3T3 = assay: as above; details: MCC and control cell lines, CellTiter-Glo viability, 72 h; at 44.8 µM (top of the series) unless noted
In short: as §1

C33A = assay: Primary qHTS to identify gynecologic anti-cancer compounds using libraries of approved drugs and bioactive compounds (AID 1345084); details: Gynecologic cancer cell panel viability, ATPlite luminescence, 48 h; series mostly up to 57.5 µM; also: % is scaled to controls: 0 for no effect and ±100 for the full control effect; nearly all actives have a fitted effect of over 55% in size
In short: (§2)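 Cytotoxicity screen measuring ATP content by luciferase luminescence. Each compound is applied at five concentrations for 48 h at 37 C with 5% CO2.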

CAOV3 = assay: as above; details: Gynecologic cancer cell panel viability, ATPlite luminescence, 48 h; series mostly up to 57.5 µM
In short: as §2

CASKI = assay: as above; details: Gynecologic cancer cell panel viability, ATPlite luminescence, 48 h; series mostly up to 57.5 µM
In short: as §2

Es-2 = assay: as above; details: Gynecologic cancer cell panel viability, ATPlite luminescence, 48 h; series mostly up to 57.5 µM
In short: as §2

HeLa = assay: as above; details: Gynecologic cancer cell panel viability, ATPlite luminescence, 48 h; series mostly up to 57.5 µM
In short: as §2

Hek293T = assay: as above; details: Gynecologic cancer cell panel viability, ATPlite luminescence, 48 h, control line for the selectivity index; series mostly up to 57.5 µM
In short: as §2

JEG-3 = assay: as above; details: Gynecologic cancer cell panel viability, ATPlite luminescence, 48 h; series mostly up to 57.5 µM
In short: as §2

CC1(C)O[C@H]2CC(=O)OC[C@@]23C1=C(O)C(=O)[C@]1(C)C3CC[C@@]2(C)[C@H](c3ccoc3)OC(=O)[C@H]3O[C@]321 (stereo not given in full)
inactive: outcome (HACAT) inactive [at 17.4 µM] | outcome (NIH3T3) inactive [at 17.4 µM] | Potency (C33A) | Potency (CAOV3) | outcome (CASKI) | Potency (Es-2) | Potency (HeLa) | Potency (Hek293T) | Potency (JEG-3)

CC(C)(O)C1CC=C(C(=O)OC[C@H]2O[C@@H](Oc3cc(C(=O)O)cc(O)c3O)[C@H](O)[C@@H](O)[C@@H]2O)CC1 (stereo not given in full)
inactive: outcome (HACAT) inactive [at 17.4 µM] | outcome (NIH3T3) inactive [at 17.4 µM] | Potency (C33A) | Potency (CAOV3) | outcome (CASKI) | Potency (Es-2) | Potency (HeLa) | Potency (Hek293T) | Potency (JEG-3)

CC(C)C1NC(=O)C2CCCN2C1=O (stereo not given)
inactive: outcome (HACAT) | outcome (NIH3T3) | Potency (C33A) | Potency (CAOV3) | outcome (CASKI) | Potency (Es-2) | Potency (HeLa) | Potency (Hek293T) | Potency (JEG-3)

CC1(C)CC[C@]2(C(=O)O[C@@H]3O[C@H](CO)[C@@H](O)[C@H](O)[C@H]3O)CC[C@]3(C)C(=CCC4[C@@]5(C)C[C@@H](O)[C@H](O)[C@@](C)(CO)C5[C@H](O)C[C@]43C)C2C1 (stereo not given in full)
inactive: outcome (HACAT) inactive [at 17.4 µM] | outcome (NIH3T3) inactive [at 17.4 µM] | Potency (C33A) | Potency (CAOV3) | outcome (CASKI) | Potency (Es-2) | Potency (HeLa) | Potency (Hek293T) | Potency (JEG-3)

CC(=O)OC(C)(C)/C=C/C(=O)[C@](C)(O)C1[C@H](O)C[C@@]2(C)[C@@H]3CC=C4[C@@H](C[C@H](O[C@@H]5O[C@H](CO)[C@@H](O)[C@H](O)[C@H]5O)C(=O)C4(C)C)[C@]3(C)C(=O)C[C@]12C (stereo not given in full)
inactive: outcome (HACAT) inactive [at 17.4 µM] | outcome (NIH3T3) inactive [at 17.4 µM] | Potency (C33A) | Potency (CAOV3) | outcome (CASKI) | Potency (Es-2) | Potency (HeLa) | Potency (Hek293T) | Potency (JEG-3)

COc1ccc(N2CCN(CCCNC(=O)Cn3c(=O)c4cccn4c4c(C)ccnc43)CC2)cc1
inactive: outcome (HACAT) | outcome (NIH3T3) | Potency (C33A) | Potency (CAOV3) | outcome (CASKI) | Potency (Es-2) | Potency (HeLa) | Potency (Hek293T) | Potency (JEG-3)

COc1cccc(C)c1C(=O)O[C@@H]1C[C@H](O[C@H]2[C@H](O)C[C@H](O[C@@H]3CCC[C@H]4[C@H]3C=C[C@@H]3CCCC/C=C/[C@H]5C=C(C(=O)O)[C@@H](C)C[C@@]56OC(=O)C(=C6O)OC(=O)[C@@]34C)O[C@@H]2C)O[C@H](C)[C@H]1O
inactive: outcome (HACAT) inactive [at 9.27 µM] | outcome (NIH3T3) inactive [at 9.27 µM] | activity change, negative = cytotoxicity (C33A) 10.8% [at 11.6 µM] | activity change, negative = cytotoxicity (CAOV3) 3.73% [at 11.6 µM] | activity change, negative = cytotoxicity (CASKI) 10.4% [at 11.6 µM] | activity change, negative = cytotoxicity (Es-2) 4.28% [at 11.6 µM] | activity change, negative = cytotoxicity (HeLa) 1.33% [at 11.6 µM] | activity change, negative = cytotoxicity (Hek293T) 3.45% [at 11.6 µM] | activity change, negative = cytotoxicity (JEG-3) -0.859% [at 11.6 µM]

C=C1C(OC(C)=O)[C@@]23CCC4[C@](C)(C(=O)O)CCC[C@@]4(C)[C@]2(O)CC[C@H]1C3 (stereo not given in full)
inactive: outcome (HACAT) | outcome (NIH3T3) | Potency (C33A) | Potency (CAOV3) | outcome (CASKI) | Potency (Es-2) | Potency (HeLa) | Potency (Hek293T) | Potency (JEG-3)

COc1ccc(CC(=O)NCc2ccccc2-c2ccccc2C(=O)NCCc2cccnc2)cc1
inactive: outcome (HACAT) | outcome (NIH3T3) | Potency (C33A) | Potency (CAOV3) | outcome (CASKI) | Potency (Es-2) | Potency (HeLa) | Potency (Hek293T) | Potency (JEG-3)

CCC1OC(=O)C(C)CC(C)C(=O)/C(C)=C/C(C)C(=O)/C=C/C1(C)O (stereo not given)
inactive: outcome (HACAT) | outcome (NIH3T3) | Potency (C33A) | Potency (CAOV3) | outcome (CASKI) | Potency (Es-2) | Potency (HeLa) | Potency (Hek293T) | Potency (JEG-3)

CC1(C)CC[C@]2(C(=O)O)CC[C@]3(C)C(=CCC4[C@@]5(C)CC[C@H](O[C@@H]6O[C@H](C(=O)O)[C@@H](O)[C@H](O[C@@H]7O[C@H](CO)[C@H](O)[C@H](O)[C@H]7O)[C@H]6O[C@@H]6O[C@H](CO)[C@@H](O)[C@H](O)[C@H]6O)C(C)(C)C5CC[C@]43C)[C@@H]2C1 (stereo not given in full)
inactive: outcome (HACAT) inactive [at 4.96 µM] | outcome (NIH3T3) inactive [at 4.96 µM] | activity change, negative = cytotoxicity (C33A) 4.15% [at 6.55 µM] | activity change, negative = cytotoxicity (CAOV3) 0.251% [at 6.55 µM] | activity change, negative = cytotoxicity (CASKI) 11.8% [at 6.55 µM] | activity change, negative = cytotoxicity (Es-2) -0.476% [at 6.55 µM] | activity change, negative = cytotoxicity (HeLa) -1.9% [at 6.55 µM] | activity change, negative = cytotoxicity (Hek293T) -0.735% [at 6.55 µM] | activity change, negative = cytotoxicity (JEG-3) 4.16% [at 6.55 µM]

Nc1ncnc2c1ncn2[C@H]1O[C@@H](C(=O)N2CCN(CC(=O)Nc3cccc4c3CNC4=O)CC2)[C@H](O)[C@@H]1O
inactive: outcome (HACAT) | outcome (NIH3T3) | Potency (C33A) | Potency (CAOV3) | outcome (CASKI) | Potency (Es-2) | Potency (HeLa) | Potency (Hek293T) | Potency (JEG-3)

C=C1CC[C@@]2(OC1)O[C@H]1CC3[C@@H]4CC=C5C[C@@H](O)C[C@@H](O[C@@H]6OC[C@H](O)[C@H](O)[C@H]6O[C@@H]6O[C@@H](C)[C@H](O)[C@@H](O)[C@H]6O)[C@]5(C)C4CC[C@]3(C)[C@H]1[C@@H]2C (stereo not given in full)
inactive: outcome (HACAT) inactive [at 17.4 µM] | outcome (NIH3T3) inactive [at 17.4 µM] | Potency (C33A) | Potency (CAOV3) | outcome (CASKI) | Potency (Es-2) | Potency (HeLa) | Potency (Hek293T) | Potency (JEG-3)

COC(=O)c1ccccc1O[C@@H]1O[C@H](CO[C@@H]2OC[C@@H](O)[C@H](O)[C@H]2O)[C@@H](O)[C@H](O)[C@H]1O
inactive: outcome (HACAT) inactive [at 17.4 µM] | outcome (NIH3T3) inactive [at 17.4 µM] | Potency (C33A) | Potency (CAOV3) | outcome (CASKI) | Potency (Es-2) | Potency (HeLa) | Potency (Hek293T) | Potency (JEG-3)

C/C=C/C=C/C(=O)OC1CC/C=C/C(O)C(O)C(CCC)OC1=O (stereo not given)
inactive: outcome (HACAT) | outcome (NIH3T3) | Potency (C33A) | Potency (CAOV3) | outcome (CASKI) | Potency (Es-2) | Potency (HeLa) | Potency (Hek293T) | Potency (JEG-3)
